# Values joined by “and” are separate entries in the source; they are usually repeats but may differ in a detail not shown here. Identical values can stand only once. About 83,000 compounds went through this panel and 20% of them were active in at least one assay; those are over-represented in the sample as a whole.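 For each line, cells grew in 96-well plates with the test compound present at a single concentration for 48 hours.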 Active and inactive are the calls of the source. The calls were made as follows: active = growth percent below 10; inactive = the rest.
# Legend:
# Assay in all cases: NCI-60 one-dose screen, 48 h (100 = growth as untreated, 0 = no growth, -100 = all killed)
# Settings in all cases: 10 µM unless noted
# T-47D breast = test system: T-47D breast
# BT-549 breast = test system: BT-549 breast
# MDA-MB-435 melanoma = test system: MDA-MB-435 melanoma
# SW-620 colon = test system: SW-620 colon
# MCF7 breast = test system: MCF7 breast
# HCT-116 colon = test system: HCT-116 colon
# HCC-2998 colon = test system: HCC-2998 colon
# KM12 colon = test system: KM12 colon
SMILES,growth (T-47D breast),growth (BT-549 breast),growth (MDA-MB-435 melanoma),growth (SW-620 colon),growth (MCF7 breast),growth (HCT-116 colon),growth (HCC-2998 colon),growth (KM12 colon)
CON1CCC[C@]2(C)[C@H]3CC[C@@H]4[C@H]5[C@@H](O)C(C)(C)CC[C@]5(CO)CC[C@@]4(C)[C@]3(C)CC[C@H]2C1(C)C,79.8% (inactive),115% (inactive),94.5% (inactive),98.4% (inactive),98.5% (inactive),88.6% (inactive),103% (inactive),105% (inactive)
CN1CCN(c2ccc(Nc3ncc(C(N)=O)c(NCCCNC(=O)C4CCC4)n3)cc2)CC1,107% (inactive),19.4% (inactive),66.9% (inactive),70.9% (inactive),48.9% (inactive),43.2% (inactive),85.6% (inactive),82.1% (inactive)
CCCCCCNC(=O)Oc1ccc(/C(=C(/CC)Cc2ccccc2)c2ccc(OCCCN(C)C)cc2)cc1,54.4% (inactive),82.8% (inactive),87.8% (inactive),59.6% (inactive),22.9% (inactive),39.8% (inactive),24.1% (inactive),82.4% (inactive)
CCOC(=O)C1=C(C)N=C2SC=C(c3ccc(F)cc3)N2[C@H]1c1cn(-c2ccccc2)nc1-c1ccc(Cl)cc1,79.6% (inactive),93.1% (inactive),94.4% (inactive),100% (inactive),87.2% (inactive),90% (inactive),105% (inactive),107% (inactive)
COc1ccc(/C=C(\C#N)c2cc3ccccc3[nH]2)cc1,28.3% (inactive),40.9% (inactive),-32.6% (active),9.82% (active),13.3% (inactive),12.5% (inactive),39% (inactive),20.4% (inactive)
Nc1nc(Cl)nc2c1ncn2C1OC(CO)C(O)C1O (stereo not drawn),93.5% (inactive) and 107% (inactive),40.2% (inactive),49.2% (inactive) and 53.5% (inactive),66.5% (inactive) and 72.8% (inactive),37.8% (inactive) and 33.8% (inactive),41.9% (inactive) and 43% (inactive),51% (inactive) and 51.7% (inactive),
CCOC(=O)c1c(-c2ccc(C)cc2)c(C#N)c(=O)n(-c2cccc(C(F)(F)F)c2)c1N,99.9% (inactive),113% (inactive),102% (inactive),101% (inactive),94% (inactive),103% (inactive),107% (inactive),100% (inactive)
OCc1cc(CN2CCCCC2)c(O)c2ncccc12,57.4% (inactive),59.7% (inactive),77% (inactive),39.7% (inactive),44.7% (inactive),44.1% (inactive),51.6% (inactive),30.2% (inactive)
Nc1nc(N)c2c(n1)NC(c1cccc(Nc3ccnc4cc(C(F)(F)F)ccc34)c1)CC(c1ccc(F)cc1)=N2 (stereo not drawn),68.3% (inactive),100% (inactive),-24.7% (active),26.4% (inactive),16.7% (inactive),22.4% (inactive),54% (inactive),30.2% (inactive)
c1cc(NCCCCN2CCOCC2)c2ccc3c(ccc4c(NCCN5CCOCC5)ccnc43)c2n1,94.9% (inactive),103% (inactive),98.5% (inactive),-16.5% (active),58.5% (inactive),48.4% (inactive),87.8% (inactive),92.1% (inactive)
COc1ccccc1/C=C/C(=O)/C=C/c1ccccc1OC,-41.1% (active) and 4.16% (active),-51.9% (active) and -30.6% (active),-30.8% (active),-27.1% (active) and -20% (active),5.62% (active) and 17.9% (inactive),-81.7% (active) and -87.1% (active),-84% (active) and 2.03% (active),-60% (active) and -45.2% (active)
O/N=C(/c1ccccc1)c1ccc2c3c(cccc13)CC2,85.9% (inactive) and 93.8% (inactive),84.6% (inactive) and 106% (inactive),47.3% (inactive) and 37.8% (inactive),91.2% (inactive) and 84% (inactive),85.8% (inactive) and 82.6% (inactive),83.7% (inactive) and 92.1% (inactive),101% (inactive) and 97.8% (inactive),86.4% (inactive) and 78.4% (inactive)
O=C(Nc1ccc(F)cc1)c1cc2cc(Nc3nc(-c4ccccc4)nc4ccccc34)ccc2oc1=O,95.7% (inactive),100% (inactive),108% (inactive),107% (inactive),97.9% (inactive),96.3% (inactive),113% (inactive),
Cc1ccc(-c2nc3nc(-c4ccc(Br)cc4)nc(N4CCCNCC4)c3o2)cc1,-8.11% (active),99.5% (inactive),7.5% (active),-72.4% (active),-75.8% (active),-79.8% (active),-80.7% (active),-90.9% (active)
O=C(/C=C/c1ccc(F)cc1)Nc1ncc(Cc2ccc(F)cc2)s1,28% (inactive),67.3% (inactive),-48.2% (active),25.3% (inactive),17.9% (inactive),29.4% (inactive),26.5% (inactive),20.9% (inactive)

# — PubChem BioAssay (NCI)
